{"source": "PubChem BioAssay (NCI)", "note": "Compounds without any hit were thinned out: in the full panel of roughly 83,000, 20% have a hit.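 Cell lines were cultured in 96-well plates, exposed to a single compound concentration, and assessed for percent growth 48 hours later.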 A number with no mark means an inactive call. The source made the active and inactive calls. How the source made its calls: active means growth percent below 10; inactive means the rest."}
{"test_system": "HOP-62 NSCLC", "test": "NCI-60 one-dose screen, 48 h (100 = growth as untreated, 0 = no growth, -100 = all killed)", "settings": "10 µM unless noted"}
{"compound": "COc1ccc(/C(=C\\c2cc(OC)c(OC)c(OC)c2)C(=O)N2CCNCC2)cc1", "growth": "97.4%"}
{"compound": "O=c1c2sc3ncc(Cl)cc3c2nnn1-c1cccc(Cl)c1", "growth": "47.7%"}
{"compound": "F", "growth": "10.7% [6.87 mM]"}
{"compound": "CC1=C(C(=O)Nc2ccc(F)cc2)C(c2ccc(C)cc2)C2=C(CC(C)(C)CC2=O)N1", "note": "(stereo not given)", "growth": "91.5%"}
{"compound": "CC[C@H](Nc1nc(N)nc(C2CC2)c1C#N)c1nc2cccc(NCc3ccc(C(=O)NO)cc3)c2c(=O)n1-c1ccccc1", "growth": "5.11% (active)"}
{"compound": "CC(C)N1CCN(c2ccncc2S(=O)(=O)N2CCN(C)CC2)CC1", "growth": "106%"}
{"compound": "c1ccc(C(CC2=NCCCN2)c2ccccc2)cc1", "growth": "94.1%"}
{"compound": "Clc1ccc2c(c1)-c1ccccc1C1=NCCN12", "growth": "45.9%"}
{"compound": "O=C(C=P(c1ccccc1)(c1ccccc1)c1ccccc1)CCl", "growth": "13.9%"}
{"compound": "COc1cc(/C=C/C(=O)c2ccc(NC(=O)CSc3nnc(-c4ccc(Cl)cc4)n3-c3ccccc3)cc2)cc(OC)c1OC", "growth": "96.5%"}
{"compound": "OC(c1cc2cc(Cl)ccc2c2cc(C(F)(F)F)ccc12)C1CCCCN1", "note": "(stereo not given)", "growth": "-92.3% (active)"}
{"compound": "Clc1cc(Br)ccc1-c1ccc(CNCC2CCNCC2)o1", "growth": "41%"}
{"compound": "CN1CCN(Cc2ccc(NC(=O)c3cncc(C#Cc4ncc5cnccn45)c3)cc2C(F)(F)F)CC1", "growth": "33.7%"}
{"compound": "CC1=C(C(=O)Nc2ccc(F)cc2)C(c2ccc(Cl)cc2)C2=C(CC(C)(C)CC2=O)N1", "note": "(stereo not given)", "growth": "97.2%"}
{"compound": "CCOC(=O)c1ccc(N(CCC(=O)O)C(C)=O)cc1", "growth": "108%"}
